Holding throughout (format): functional
The target in test [1] is Solute carrier family 2, facilitated glucose transporter member 1 (Homo sapiens) (UniProt P11166). Kind of test: ST_JUDE_LEISH: Cytotoxicity at 2uM final concentration against transgenic Leishmania Mexicana promastigotes LmGLUT1 that are glucose transport deficient and complemented with the human glucose transporter GLUT1. Activity is measured by DNA content using SYBR green in vitro.

The target in test [2] is Hexose transporter 1 (Plasmodium falciparum) (UniProt O97467). Kind of test: ST_JUDE_LEISH: Cytotoxicity at 2uM final concentration against transgenic Leishmania Mexicana promastigotes LmPfHT that are glucose transport deficient and complemented with the Plasmodium falciparum hexose transporter. Activity is measured by DNA content using SYBR green in vitro.
The target in test [3] is Glucose transporter (Leishmania mexicana) (UniProt O61059). Description: ST_JUDE_LEISH: Cytotoxicity at 2uM final concentration against transgenic Leishmania Mexicana promastigotes LmGT2 that are glucose transport deficient and complemented with the L. Mexicana glucose transporter 2. Activity is measured by DNA content using SYBR green in vitro.

Structures are written as SMILES.

Sequence of Solute carrier family 2, facilitated glucose transporter member 1 (Homo sapiens) (P11166 whole entry): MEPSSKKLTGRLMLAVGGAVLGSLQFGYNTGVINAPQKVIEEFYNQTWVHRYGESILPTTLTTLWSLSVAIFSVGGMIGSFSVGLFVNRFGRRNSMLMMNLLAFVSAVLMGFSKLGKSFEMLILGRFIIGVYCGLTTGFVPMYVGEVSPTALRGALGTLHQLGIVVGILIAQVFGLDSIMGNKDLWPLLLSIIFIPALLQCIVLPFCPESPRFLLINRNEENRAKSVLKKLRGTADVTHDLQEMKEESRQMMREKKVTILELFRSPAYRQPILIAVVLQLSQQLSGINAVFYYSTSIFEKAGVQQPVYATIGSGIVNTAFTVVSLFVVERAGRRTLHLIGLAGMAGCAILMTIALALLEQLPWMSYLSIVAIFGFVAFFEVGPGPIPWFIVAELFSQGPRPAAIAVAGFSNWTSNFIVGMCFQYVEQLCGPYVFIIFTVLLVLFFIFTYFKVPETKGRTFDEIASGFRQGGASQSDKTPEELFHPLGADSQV

In the case of `O=C(Nc1ccc(-c2cccc(-c3nc4cc(C(F)(F)F)ccc4[nH]3)c2)cc1)Nc1ccc(Cl)c(Cl)c1`, the inhibition in test [1] is 10.9%; in test [2], 7.67%; in test [3], 13%.

`c1ccc(Oc2ccc(Nc3ccnc4cc(-c5cccc(CNCCN6CCOCC6)c5)ccc34)cc2)cc1`: the inhibition in test [1] is -0.34%; in test [2] it was -0.08%; in test [3], 1.68%.

On to `COc1ccc(CN2CCC(CNCC(c3ccccc3)c3ccccc3)CC2)cc1`, for which the values for the inhibition in test [1], in test [2] and in test [3] were 3.54%, 3.87% and 2.23%, respectively.

For `c1ccc2nc(NCCCCCCCCNc3ccc4ccccc4n3)ccc2c1`, the inhibition in test [1] turned out to be 5.37%; in test [2] it was 3.68%; in test [3], 4.58%.

With `CCOc1ccc2ccccc2c1C(=O)Nc1cc(C)nn1-c1nc(C)cc(=O)[nH]1`, the figures for the inhibition in test [1], in test [2] and in test [3] were 49.6%, 44.4% and 20.4%, respectively.

For `COc1cc(-n2c(CN3CCCC3)nc3cc(-c4ccc(Cl)cc4)sc3c2=O)ccc1OCCN1CCCC1`, the figures for the inhibition in test [1], in test [2] and in test [3] were 2.99%, 2.69% and 0.37%, respectively.

On to `CC(C)C(=O)ONC1=NC(C)(C)N(OCCCOc2cc(Cl)c(Cl)cc2Cl)C(NOC(=O)C(C)C)=N1`, for which the inhibition in test [1] was -0.37%; in test [2], 1.64%; in test [3] it was -0.44%.

For the molecule `Cc1ccc(-c2cnc(N)c3cc(-c4ccnc(N)n4)ccc23)cc1`, the inhibition was -0.17% in test [1], -2.15% in test [2] and -1.88% in test [3].

For the molecule `CCc1c(CCNCC/C=C/CCNCCc2ccc(OC)c(OC)c2CC)ccc(OC)c1OC`, the inhibition was 0.84% in test [1], 1.33% in test [2] and -1.26% in test [3].

With `NC1=NC2(CCCCC2)N(OCCCCCCN2C(=O)c3ccccc3C2=O)C(N)=N1`, the results for the inhibition in test [1], in test [2] and in test [3] were 12.9%, 7.88% and 11.2%, respectively.

In the case of `CN(C)C(=O)CC(=O)NCc1cccc(Cl)c1`, the inhibition is 6.99% in test [1], 6.27% in test [2] and 7.23% in test [3].

For `COCCCn1c(=N)c(C(=O)NCCc2ccc(OC)cc2)cc2c(=O)n3cccc(C)c3nc21`, the inhibition turned out to be 4.69% in test [1], 5.42% in test [2] and 8.16% in test [3].

Consider `CCNc1cc(C(=O)N[C@@H](Cc2ccccc2)[C@H](O)CNCCc2cccc3ccccc23)cc(N2CCCC2=O)c1`, for which the inhibition in test [1] is -0.63%; in test [2], -0.02%; in test [3], -1.96%.

Regarding `N=C(N)NC(=O)Nc1cc(Br)c(Br)c(Br)c1`, the inhibition is 3.42% in test [1], 3.17% in test [2] and 1.74% in test [3].

For `Cc1cc(NC(=O)c2ccco2)ccc1OC1CCN(Cc2ccc(C#N)cc2)CC1`, the inhibition in test [1] was 1.63%; in test [2], 1.09%; in test [3], 1.11%.

As for `Cc1cc(-c2cccc3c(C(=O)N4CCc5cc6nccc(N7CCCN(C)CC7)c6cc54)cccc23)cc(C)n1`, the inhibition is -0.39% in test [1], 1.02% in test [2] and 1.14% in test [3].

As for `FC(F)(F)COc1c(CCNCCCCNCCc2ccc3ccccc3c2OCC(F)(F)F)ccc2ccccc12`, the figures for the inhibition in test [1], in test [2] and in test [3] were 105%, 103% and 108%, respectively.

As to `COc1cccc(CNCC(C)(C)c2nc(-c3ccc(Cl)c(O)c3)c(-c3ccncc3)[nH]2)c1`, the inhibition in test [1] is -1.42%; in test [2], -3.17%; in test [3], 2.87%.

As to `N#Cc1cccc(CN2CCCN(Cc3cccc(C(=O)Nc4ccc(Cl)cc4)c3)CC2)c1`, the inhibition is 0.81% in test [1], 0.19% in test [2] and 0.64% in test [3].

Consider `NC1CCCN(Cc2cccc(-c3ccc(-c4nc5cc(C(F)(F)F)ccc5[nH]4)cc3)c2)C1` (stereo not given), for which the inhibition in test [1] was found to be 2.3%; in test [2] it was 0.39%; in test [3] it was 2.55%.

`Cc1cc(=NN=Cc2ccccc2F)c2cc(F)ccc2[nH]1`: the figures for the inhibition in test [1], in test [2] and in test [3] were 1.79%, 3.14% and 0.82%, respectively.

On to `CCC1CCc2cc(N)cc(-c3nc4c(c(C)nn4CC)c(=O)[nH]3)c2O1` (stereo not given), for which the inhibition came to 5.2% in test [1], 4.15% in test [2] and 3.42% in test [3].

On to `O=c1cc(NCCCNCc2cc(Cl)c(Cl)cc2Cl)[nH]c2ccccc12`, for which the inhibition is 0.5% in test [1], -0.04% in test [2] and 0.23% in test [3].

Consider `CC(C)(C)c1nn(-c2ccccc2)c2[nH]c(=O)c(CNCCc3ccccc3)cc12`, for which the inhibition in test [1] is 0.22%; in test [2], -1.47%; in test [3], -1.89%.

Consider `Cc1nc(-c2cccc(C(F)(F)F)c2)n2nc(Nc3ccc(OCCN4CCCC4)cc3)ncc12`, for which the values for the inhibition in test [1], in test [2] and in test [3] were 76%, 53.7% and 9.22%, respectively.

Consider `CC(CC(=O)NCC1(c2ccc(F)cc2Cl)CCOCC1)C(=O)c1ccc(Cl)cc1` (stereo not given), for which the inhibition in test [1] came to 0.34%; in test [2], 1.23%; in test [3], 1.88%.

Take `CCc1c[nH]c2c(N3CCCS3(=O)=O)cc(C(=O)N[C@@H](Cc3ccccc3)[C@H](O)CNC(C)(C)c3cccc(C(F)(F)F)c3)cc12`: the inhibition in test [1] was -0.71%; in test [2], 0.86%; in test [3], 0.6%.

On to `O=C1OC2(CCN(Cc3cccc(-c4ncc[nH]4)c3)CC2)CN1CCNCc1ccccc1`, for which the results for the inhibition in test [1], in test [2] and in test [3] were 1.81%, 1.4% and -0.76%, respectively.

Regarding `CCCc1ccc(NC(=O)c2cccc(CN3CCCN(Cc4cccc(C#N)c4)CC3)c2)cc1`, the inhibition in test [1] is 3.6%; in test [2] it was -0.3%; in test [3], 1.95%.

For the molecule `CN(C)Cc1ccc(-c2cccc(NC(=O)c3cccc(Cl)c3)c2)cc1`, the figures for the inhibition in test [1], in test [2] and in test [3] were 2.44%, 1.66% and 1.39%, respectively.

In the case of `N#Cc1ccc(-c2ccc(C(=O)NCCCCN3CCC(c4ccncc4)CC3)cc2)cc1`, the inhibition is 1.06% in test [1], 1.16% in test [2] and 2.75% in test [3].

As to `Cc1cccc2nc(-c3cccc(-c4cccc(C(=O)NCc5nccn5C)c4)c3)[nH]c12`, the inhibition in test [1] turned out to be 11.5%; in test [2], 10.8%; in test [3], 10.2%.

For `Cc1ccc(Cn2cnc3cc(C(=O)Nc4ccc(-c5cccc(CN(C)C)c5)cc4)ccc3c2=O)o1`, the inhibition in test [1] was 75.5%; in test [2], 59%; in test [3], 51.1%.

For the molecule `Clc1ccc(C=NN=c2cc[nH]c3ccccc23)cc1`, the figures for the inhibition in test [1], in test [2] and in test [3] were 9.89%, 8.46% and 6.25%, respectively.

`CCCCOC(=O)c1ccc(Nc2cc(C)nc3ccc(OC)cc23)cc1`: the figures for the inhibition in test [1], in test [2] and in test [3] were 14.7%, 12.5% and 6.35%, respectively.

What is called inhibition is the change of the read-out against control, counted positive when it falls.
